Reference: PubChem BioAssay AID1159580 (chemical genetic matrix, 2015)
“And” between values parts separate entries of the source, which are not always exact repeats. Equal values may be shown once. Out of some 5,500 compounds screened, about 2,000 (36%) were called active. Not shown: some 18% with an inconclusive outcome. Rule as the data show it: active = normalized growth mostly below about 0.91 (no sharp cut-off); inconclusive = no clear call, values can overlap the other calls; inactive = mostly above about 0.92. This is one part of the list.

Assay: chemical genetic growth profiling, strain panel (AID 1159580);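 also: tested at 20 µM; growth read once vehicle control cultures reached saturation at 30 °C; 1 = growth at the plate median or of vehicle wells; lower values mean less growth of the strain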
Conditions: S. cerevisiae deletion strains, growth OD

Measured: normalized growth

O=C(O)[C@H](O)[C@@](O)(Cc1ccc(O)cc1)C(=O)O
inactive: locus YAL013W, strain DEP1, active compounds read low 1.04 | locus YAL021C, strain ccr4, active compounds read low 1 | locus YAL026C, strain drs2, active compounds read low 1 | locus YAL030W, strain snc1, active compounds read low 1.01 | locus YBL061C, strain skt5, active compounds read low 1.01 | locus YBR009C, strain hhf1, active compounds read low 1.01 | locus YBR021W, strain FUR4, active compounds read low 1.02 | locus YBR023C, strain chs3, active compounds read low 1.02 | locus YBR171W, strain sec66, active compounds read low 1.02 | locus YBR229C, strain ROT2, active compounds read low 1.02 | locus YBR231C, strain swc5, active compounds read low 1.01 | locus YBR279W, strain paf1, active compounds read low 1.01 | locus YCL011C, strain gbp2, active compounds read low 1.01 | locus YCL016C, strain dcc1, active compounds read low 1.02 | locus YCL029C, strain bik1, active compounds read low 1.02 | locus YCL061C, strain MRC1, active compounds read low 1.02 | locus YCL069W, strain vba3, active compounds read low 1 | locus YCR088W, strain abp1, active compounds read low 1.01 | locus YDL005C, strain med2, active compounds read low 0.996 | locus YDL035C, strain GPR1, active compounds read low 1.06 | locus YDL040C, strain nat1, active compounds read low 1 | locus YDL074C, strain BRE1, active compounds read low 1.06 | locus YDL101C, strain DUN1, active compounds read low 1.03 | locus YDL134C, strain PPH21, active compounds read low 1.02 | locus YDL185W, strain tfp1, active compounds read low 0.992 | locus YDL192W, strain arf1, active compounds read low 1.03 | locus YDR001C, strain nth1, active compounds read low 1.02 | locus YDR069C, strain doa4, active compounds read low 1.01 | locus YDR101C, strain arx1, active compounds read low 1.02 | locus YDR137W, strain rgp1, active compounds read low 1.03 | locus YDR159W, strain sac3, active compounds read low 1 | locus YDR162C, strain NBP2, active compounds read low 1.06 | locus YDR195W, strain ref2 0.989 | locus YDR297W, strain sur2, active compounds read low 1.01 | locus YDR318W, strain mcm21, active compounds read low 1.01 | locus YDR334W, strain swr1, active compounds read low 1.01 | locus YDR335W, strain msn5, active compounds read low 1 | locus YDR388W, active compounds read low 1 | locus YDR392W, strain spt3, active compounds read low 0.976 | locus YDR502C, strain sam2, active compounds read low 0.995 | locus YEL003W, strain gim4, active compounds read low 0.999 | locus YEL037C, strain rad23, active compounds read low 1 | locus YEL061C, strain CIN8 (second series), active compounds read low 0.999 | locus YER015W, strain faa2, active compounds read low 1 | locus YER016W, strain bim1, active compounds read low 1 | locus YER110C, active compounds read low 0.992 | locus YER111C, strain swi4, active compounds read low 1 | locus YER155C, strain BEM2 (second series), active compounds read low 1.01 | locus YER155C, strain BEM2, active compounds read low 1.01 | locus YER167W, strain BCK2, active compounds read low 1.02 | locus YFR010W, strain ubp6, active compounds read low 1.01 | locus YGL078C, strain dbp3, active compounds read low 1.01 | locus YGL086W, strain mad1, active compounds read low 1.01 | locus YGL167C, strain pmr1, active compounds read low 1.01 | locus YGL173C, strain kem1, active compounds read low 1.02 | locus YGL227W, strain vid30, active compounds read low 1.01 | locus YGL240W, strain doc1, active compounds read low 1.01 | locus YGL248W, strain PDE1, active compounds read low 1.03 | locus YGL253W, strain hxk2, active compounds read low 1.01 | locus YGR078C, strain PAC10, active compounds read low 1.03 | locus YGR135W, strain pre9, active compounds read low 0.987 | locus YGR252W, strain gcn5, active compounds read low 0.966 | locus YHR013C, strain ard1, active compounds read low 1.02 | locus YHR027C, strain rpn1, active compounds read low 1.02 | locus YHR030C, strain SLT2, active compounds read low 1.02 and 1.01 | locus YHR079C, strain IRE1 (second series), active compounds read low 1 | locus YHR079C, strain IRE1, active compounds read low 1 | locus YHR094C, strain hxt1, active compounds read low 0.999 | locus YHR129C, strain ARP1, active compounds read low 1.02 | locus YHR142W, strain chs7, active compounds read low 1.02 | locus YHR200W, strain rpn10, active compounds read low 0.996 | locus YIL066C, strain RNR3, active compounds read low 1.04 | locus YIL073C, strain SPO22, active compounds read low 1.05 | locus YIL125W, strain kgd1, active compounds read low 1.02 | locus YIR030C, strain dcg1, active compounds read low 1 | locus YJL092W, strain hpr5, active compounds read low 1.02 | locus YJL095W, strain BCK1 (second series), active compounds read low 1.01 | locus YJL095W, strain BCK1, active compounds read low 1.05 and 1.01 | locus YJL115W, strain asf1, active compounds read low 0.997 | locus YJL129C, strain trk1, active compounds read low 1.03 | locus YJL134W, strain LCB3, active compounds read low 1.02 | locus YJL154C, strain vps35, active compounds read low 1 | locus YJL164C, strain tpk1, active compounds read low 1.01 | locus YJL166W, strain qcr8, active compounds read low 1.01 | locus YJL168C, strain set2, active compounds read low 1 | locus YJL187C, strain SWE1 (second series), active compounds read low 1.04 | locus YJL187C, strain SWE1, active compounds read low 1.01 | locus YJR043C, strain POL32, active compounds read low 1.06
